Measured values: the antibiotic and cytotoxicity screens of Wong et al. (2023)
Screen size: about 39,000 compounds; about 500 (1.3%) were called active. The sample as a whole holds a higher share of actives than the screen did.

Tested on: S. aureus RN4220
Assay: growth inhibition call (relative growth <= 0.2)
Conditions: 50 µM

| SMILES | growth inhibition call |
| --- | --- |
| O=C(/C=c1/nc2c([nH]c1=O)=NON2)c1ccccc1 | active |
| C[C@H]1CN([C@@H](C)CO)C(=O)Cc2cc(NC(=O)CCN3CCOCC3)ccc2O[C@H]1CN(C)Cc1ccccc1 | inactive |
| COc1ccc(CNC(=O)C[C@H]2CC[C@@H]3[C@@H](COc4ccc(NC(=O)C(C)C)cc4C(=O)N3C)O2)cc1 | inactive |
| COc1ccccc1-c1ccc2c(c1)O[C@@H](CN(C)C(=O)c1cccnc1)[C@@H](C)CN([C@@H](C)CO)S2(=O)=O | inactive |
| CO[C@H]1CN(C)C(=O)c2cc(NC(=O)Nc3ccccc3)ccc2OC[C@H](C)N(C(=O)CN(C)C)C[C@@H]1C | inactive |
| Cn1cnc(S(=O)(=O)N2C[C@@H](O)COC[C@@H]3O[C@H](CC(=O)NC4CCCC4)CC[C@H]32)c1 | inactive |
| FC(F)(F)c1ccc(CSc2c[nH]c3ccccc23)cc1 | active |
| CO[C@H](CN(C)S(=O)(=O)c1cn(C)cn1)[C@@H](C)CN(C(=O)Nc1ccc(C(F)(F)F)cc1)[C@H](C)CO | active |
| Cc1ccc(S(=O)(=O)N(C)C[C@@H]2OCCCC[C@H](C)Oc3ccc(NC(=O)C4CCCCC4)cc3C(=O)N([C@@H](C)CO)C[C@@H]2C)cc1 | inactive |
| C[C@H]1CN([C@@H](C)CO)C(=O)CCCn2cc(nn2)CO[C@@H]1CN(C)C(=O)Nc1cccc(C(F)(F)F)c1 | inactive |
| C[C@@H]1CN([C@H](C)CO)C(=O)c2cccc(NC(=O)Nc3cccc4ccccc34)c2O[C@@H]1CN(C)CC1CCCCC1 | inactive |
| COc1cc(CN)cc(OC)c1OC | inactive |
| CN(CC(=O)O)S(=O)(=O)c1ccc(F)cc1 | inactive |
| CO[C@H]1/C=C\O[C@@]2(C)Oc3c(C)c(O)c4c(c3C2=O)[C@]2(C=C(NC(=O)/C(C)=C\C=C/[C@@H](C)[C@@H](O)[C@@H](C)[C@@H](O)[C@@H](C)[C@@H](OC(C)=O)[C@@H]1C)C4=O)OCC(=O)O2 | active |
| Cc1cccnc1[C@H](c1ccc(F)cc1)N(C)C(=O)C1CCN(CCn2cnc3c2c(=O)n(C)c(=O)n3C)CC1 | inactive |
| CC(C)[Si](C#CCCCC#N)(O[C@H](c1ccccc1)c1cn(Cc2cccc(Cl)c2)nn1)C(C)C | active |
| CC(C)NC(=O)N(C)C[C@H]1OCCCC[C@@H](C)Oc2ccc(NC(=O)C3CCCCC3)cc2C(=O)N([C@H](C)CO)C[C@H]1C | inactive |
| Cn1c(=O)c2c(nc(SCSc3nc4c(c(=O)n(C)c(=O)n4C)n3C)n2C)n(C)c1=O | inactive |
| CCCCc1oc2ccccc2c1C(=O)c1cc(I)c(OCCN(CC)CC)c(I)c1 | inactive |
| COc1ccc(S(=O)(=O)N(C)C[C@@H]2OCCCC[C@@H](C)Oc3ccc(NC(=O)NC4CCCCC4)cc3C(=O)N([C@H](C)CO)C[C@H]2C)cc1 | inactive |
| CC1COc2c(N3CCN(C)CC3)c(F)cc3c(=O)c(C(=O)O)cn1c23 (stereo not given) | active |
| Cc1noc(C)c1NC(=O)Nc1ccc2c(c1)C(=O)N([C@H](C)CO)C[C@@H](C)[C@@H](CN(C)S(=O)(=O)c1ccc(Cl)cc1)OCCCC[C@H](C)O2 | inactive |
| CC(C)NC(=O)N[C@@H]1CC[C@H](CCN)O[C@@H]1CO | inactive |
| CCCNC(=O)C[C@H]1CC[C@H]2[C@@H](COc3ccc(NC(=O)c4ccc5c(c4)OCO5)cc3C(=O)N2C)O1 | inactive |
| C[C@H](CO)N1C[C@H](C)[C@@H](CN(C)C(=O)CN(C)C)Oc2cc(C#Cc3ccccc3)ccc2S1(=O)=O | inactive |

| SMILES | growth inhibition call |
| --- | --- |
| NNC(=O)COc1ccccc1 | inactive |
| C[C@@H]1CN([C@@H](C)CO)C(=O)c2cc(NS(=O)(=O)c3ccc(Cl)cc3)ccc2O[C@@H]1CN(C)Cc1ccc(C(=O)Nc2ccccc2N)cc1 | inactive |
| CC[C@@H](C)SSc1ncc[nH]1 | active |
| Clc1ccc(CON=C(Cn2ccnc2)c2ccc(Cl)cc2Cl)c(Cl)c1.O=[N+]([O-])O | active |
| COC(=O)C1=CC(CCCO)=C[C@@H](c2ccc(CN3CCCC3)cc2)N(Cc2sc3ccccc3c2Cl)C=C1C(=O)OC | inactive |
| C[C@@H]1CN([C@H](C)CO)C(=O)c2c(c3ccccc3n2C)-c2ccccc2CO[C@H]1CN(C)S(C)(=O)=O | inactive |
| Nc1nnnn1-c1ccccc1 | active |
| C[C@H]1CN([C@@H](C)CO)C(=O)c2cccc(NS(C)(=O)=O)c2O[C@@H]1CN(C)S(=O)(=O)c1ccc(F)cc1 | inactive |
| CSc1c(-c2ccc(Cl)cc2)[nH]c2ccccc12 | active |
| C[C@@H]1CN([C@H](C)CO)C(=O)c2cccc(NC(=O)c3cnccn3)c2O[C@H]1CN(C)Cc1ccc2c(c1)OCO2 | inactive |
| COc1ccc(S(=O)(=O)N(C)C[C@H]2Oc3ccc(NS(=O)(=O)c4c(C)noc4C)cc3C(=O)N([C@@H](C)CO)C[C@@H]2C)cc1 | inactive |
| NCCC(O)C(=O)NC1CC(N)C(OC2OC(CN)C(O)C(O)C2O)C(O)C1OC1OC(CO)C(O)C(N)C1O.O (stereo not given) | inactive |
| C[C@H](CO)N1C[C@H](C)[C@H](CN(C)C)Oc2ccc(NS(C)(=O)=O)cc2CC1=O | inactive |
| C[C@@H]1CN([C@H](C)CO)C(=O)c2cccc(NS(C)(=O)=O)c2O[C@H]1CN(C)C(=O)Nc1ccccc1 | inactive |
| C[C@@H]1CN([C@@H](C)CO)C(=O)Cc2cc(NC(=O)Cn3cnnn3)ccc2O[C@H]1CN(C)S(=O)(=O)c1cccs1 | inactive |
| C[C@@H]1CCCCO[C@@H](CN(C)S(=O)(=O)c2ccc(F)cc2)[C@@H](C)CN([C@@H](C)CO)C(=O)c2cc(NC(=O)Cc3ccccc3)ccc2O1 | inactive |
| CCCN(C)C[C@@H]1OCCCC[C@@H](C)Oc2ccc(NC(=O)Nc3ccc(C(F)(F)F)cc3)cc2C(=O)N([C@H](C)CO)C[C@H]1C | active |
| C[C@@H]1CN([C@H](C)CN(C)C)C(=O)c2cc(NC(=O)Cc3cn(C)c4ccccc34)ccc2O[C@H]1CN(C)S(=O)(=O)c1ccc(Cl)cc1 | inactive |
| COc1ccc(S(=O)(=O)N(C)C[C@@H]2Oc3ccc(NC(=O)CCN4CCOCC4)cc3CC(=O)N([C@@H](C)CO)C[C@H]2C)cc1 | inactive |
| COc1ccccc1CNC(=O)C[C@H]1CC[C@H]2[C@@H](COC[C@H](O)CN2C(=O)Nc2ccc(Cl)cc2)O1 | active |
| Cc1ccccc1S(=O)(=O)N1[C@@H]2Cn3c(cccc3=O)[C@H]1[C@@H](C(=O)N1CCOCC1)[C@@H]2CO | inactive |
| C[C@H](CO)N1C[C@H](C)[C@@H](CN(C)C(=O)Nc2cccc3ccccc23)Oc2ccc(NC(=O)Nc3cccc4ccccc34)cc2CC1=O | inactive |
| C[C@@H]1CCCCO[C@H](CN(C)S(=O)(=O)c2cccs2)[C@@H](C)CN([C@@H](C)CO)C(=O)c2cc(NC(=O)CCC(F)(F)F)ccc2O1 | inactive |
| CC(C)CC#Cc1ccc2c(c1)O[C@H](CN(C)C(=O)Cc1cccnc1)[C@@H](C)CN([C@H](C)CO)S2(=O)=O | inactive |
| C[C@@H]1CCCCO[C@@H](CN(C)C(=O)Nc2cccc3ccccc23)[C@H](C)CN([C@H](C)CO)C(=O)c2cc(NS(=O)(=O)c3ccccc3)ccc2O1 | inactive |

| SMILES | growth inhibition call |
| --- | --- |
| C[C@@H]1CN([C@@H](C)CO)C(=O)Cc2cc(NC(=O)CCCN(C)C)ccc2O[C@H]1CN(C)S(C)(=O)=O | inactive |
| C[C@H](O)[C@H](O)[C@@H](O)[C@@H](O)/C=N/NC(=O)c1ccc(C(=O)NO)cc1 | inactive |
| CC1CCC2(C)C(C=O)=CCCC2C1(C)CC1OC(O)C(=O)C12CO2 (stereo not given) | active |
| O=C(C[C@H]1CC[C@@H]2[C@H](COC[C@@H](O)CN2C(=O)Nc2ccc(C(F)(F)F)cc2)O1)NCCc1ccncc1 | active |
| Cc1ccc(S(=O)(=O)N(C)C[C@H]2Oc3c(NC(=O)C4CC4)cccc3C(=O)N([C@@H](C)CO)C[C@@H]2C)cc1 | inactive |
| CC(C)(O/N=C(\C(=O)N[C@@H]1C(=O)N2C(C(=O)O)=C(C[N+]3(CCNC(=O)c4ccc(O)c(O)c4Cl)CCCC3)CS[C@H]12)c1csc(N)n1)C(=O)O | inactive |
| COC(=O)c1c2oc(c1C(=O)OC)C(=O)N(C)Cc1cn(nn1)C[C@@H](C)NC(=O)N[C@H](CO)CC2 | inactive |
| CC(C)CC#Cc1cnc2c(c1)C(=O)N([C@@H](C)CO)C[C@H](C)[C@@H](CN(C)C(=O)CCN1CCCCC1)O2 | inactive |
| C[C@@H]1CN([C@@H](C)CO)S(=O)(=O)c2ccc(C#Cc3ccc(F)cc3)cc2O[C@H]1CN(C)C(=O)CN(C)C | inactive |
| Cc1ccc(N(c2ccc(C)cc2)c2cccnc2)cc1 | active |
| CCCC#Cc1ccc2c(c1)O[C@@H](CN(C)S(=O)(=O)c1cccc(F)c1)[C@@H](C)CN([C@H](C)CO)S2(=O)=O | inactive |
| CCCN(C)C[C@@H]1OCCCC[C@@H](C)Oc2ccc(NC(=O)Nc3ccc(C(F)(F)F)cc3)cc2C(=O)N([C@H](C)CO)C[C@@H]1C | inactive |
| COCCOC(=O)N1C(=O)[C@@]2(c3cc(C#CC4=CCCCC4)ccc31)[C@H](C(=O)N1CCN(c3ncccn3)CC1)[C@H]1C(=O)O[C@H](c3ccccc3)[C@H](c3ccccc3)N1[C@@H]2c1ccc(OCCO)cc1 | inactive |
| COc1ccc(S(=O)(=O)N(C)C[C@H]2OCCCC[C@@H](C)Oc3ccc(NC(=O)Nc4c(C)noc4C)cc3C(=O)N([C@@H](C)CO)C[C@@H]2C)cc1 | inactive |
| COC(=O)c1c(CC[C@@H](CO)NC(=O)N[C@@H](Cc2ccccc2)Cn2cc(C3(O)CCCCC3)nn2)oc(C(C)=O)c1C(=O)OC | inactive |
| C[C@@H]1CN([C@H](C)CO)C(=O)c2cccc(NS(=O)(=O)c3cn(C)cn3)c2O[C@H]1CN(C)C(=O)NC1CCCCC1 | inactive |
| C[C@H](CO)N1C[C@H](C)[C@@H](CN(C)Cc2ccc(Oc3ccccc3)cc2)Oc2c(NC(=O)C3CC3)cccc2C1=O | inactive |
| Nc1nnc(CC(=O)N2CCCCC2)o1 | inactive |
| C[C@@H]1CN([C@H](C)CO)S(=O)(=O)c2ccc(C#Cc3ccccc3)cc2O[C@H]1CN(C)C(=O)CN(C)C | inactive |
| COc1ccc(C#Cc2ccc3c(c2)[C@]2(C(=O)N3)[C@H](c3ccc(O)cc3)N3[C@H](c4ccccc4)[C@H](c4ccccc4)OC(=O)[C@H]3[C@@H]2C(=O)O)cc1 | inactive |
| C[C@@H]1CN([C@@H](C)CO)C(=O)c2cc(NS(=O)(=O)c3ccccc3)ccc2O[C@H]1CN(C)S(=O)(=O)c1cccs1 | inactive |
| C[C@H]1CCCCO[C@H](CN(C)C(=O)C2CCCCC2)[C@@H](C)CN([C@@H](C)CO)C(=O)c2cc(NC(=O)c3ccccc3)ccc2O1 | inactive |
| COc1ccc2c(c1)n(CCN)c(=O)n2C(=O)[C@@H]1C[C@H](C)CC[C@H]1C(C)C | active |
| O=C(C[C@H]1CC[C@H]2[C@@H](COC[C@H](O)CN2C(=O)Nc2ccc(C(F)(F)F)cc2)O1)NCc1ccncn1 | inactive |
| COc1ccc(S(=O)(=O)Nc2ccc3c(c2)CC(=O)N([C@H](C)CO)C[C@H](C)[C@@H](CN(C)S(=O)(=O)c2cn(C)cn2)O3)cc1 | inactive |
